# According to PubChem BioAssay (EPA / NIEHS):
# “And” between values parts separate entries of the source, which are not always exact repeats. Equal entries are not always repeated. Some structures have more than one record in an assay (separate samples or runs), and their calls can disagree. The source made the active and inactive calls. The calls were made as follows: active = hit-call score of the fitted dose curve at least 0.9, where 1 is the maximum; inactive = score below 0.9.
# Assay: CCTE_Shafer_MEA_dev_network_spike_duration_std: CCTE's Neural Network Formation Assay for Standard Deviation of Network Spike Duration, Shafer Lab (AID 2284052);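 also: hits are decreases in network spike duration SD versus DMSO vehicle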
# Method: CCTE_Shafer_MEA_dev assay is conducted using Axion Biosystems 48 well microelectrode array (MEA) plates and Maestro recording system. Each well of the MEA plate contains a grid of 16 microelectrodes embedded in the culture surface. Electrically active cells, such as neurons, can be cultured over the electrodes, and electrical activity in these cells can be recorded extracellularly. The spontaneous firing of neurons is captured from each electrode on a microsecond timescale providing both temporally and spatially precise data. […] The CCTE_Shafer_MEA_dev assay uses primary cultures of rat cortical neurons. Recordings are made on days post-plating 5, 7, 9 and 12. As these cultures mature over time, neural networks develop functional activity and form cohesive networks in which electrical activity can be highly coordinated. CCTE_Shafer_MEA_dev_network_spike_duration_std is 1 of 19 assay components of the CCTE_Shafer_MEA_dev assay. It measures the standard deviation of the duration of network spikes (temporally-clustered groups of action potential firing across multiple electrodes) during a recording in a microelectrode array (MEA) using Axion Biosystems Maestro 768 channel amplifier with the AxIS adaptive spike detector. To collapse across multiple recordings made on days post-plating 5, 7, 9 and 12, the trapezoidal area-under-the-curve of the component is calculated.Data from the assay component CCTE_Shafer_MEA_dev_network_spike_duration_std was analyzed into 1 assay endpoint. This assay endpoint, CCTE_Shafer_MEA_dev_network_spike_duration_std, was analyzed in the negative analysis fitting direction relative to DMSO as the negative control and baseline of activity. Using a type of functional reporter, gain or loss-of-signal activity can be used to understand electrical activity.
# On the day prior to culture, each well was coated thoroughly with 150 uL of 0.05% polyethyleneimine (PEI, Sigma Cat P3143) in 50 mM HEPES (Sigma Cat H7523) at a pH of 8. The plate was incubated at 37C for one hour. PEI was rinsed out with 500 uL of sterile water three times. Plates were stored at 4C until the day of culture. This culture was plated at a seeding density of 1.5 x 10^5 cells/well on a 48-well MEA plate, prepared as described above. Cells were administered via a 25 uL media/laminin ([…]; Sigma Cat L2020-1MG) drop directly onto the microelectrode array, as adding the cells with the laminin results in better attachment than pre-coating with laminin. After 2 hours, an additional 475 uL of cortical media was added and the cells returned to the incubator. Exposure starts at day 0 of plating and is continued over twelve days of network development until the experiment is terminated. Cells are fed with fresh medium on DIV 5 and 9, following the recordings on those days. The entire volume of media in the well is exchanged and any vehicle or compound treatment is renewed. Complete details are found in OP-NHEERL/ISTD/SBB/TJS/2015-03-r0 (available on request, email shafer.tim@epa.gov). Measurement of the electrical activity is non-invasive, and recordings can be made from the same plate over multiple different days of the culture. In cortical neurons, this allows for the measurement of extracellular action potentials over the period during which networks form in the MEA plate.
SMILES,AC50,outcome
CCOP(=O)(OCC)Oc1nc(Cl)c(Cl)cc1Cl,2.98 µM (active),inactive
COP(=S)(OC)SCn1nnc2ccccc2c1=O,–,inactive
C=C(C)CN(CC)c1c([N+](=O)[O-])cc(C(F)(F)F)cc1[N+](=O)[O-],13.1 µM (active),–
CC1(C)C(C(=O)OC(C#N)c2cccc(Oc3ccccc3)c2)C1(C)C (configuration not stated),–,inactive
CC1(C)C(C=C(Cl)Cl)C1C(=O)OC(C#N)c1cccc(Oc2ccccc2)c1 (configuration not stated),2.2 µM (active),inactive
CCNC(=O)NC(=O)C(C#N)=NOC,–,inactive
O=C(Nc1ccccc1-c1ccc(Cl)cc1)c1cccnc1Cl,1.14 µM (active),inactive
CS(=O)(=O)c1ccc(C(=O)C2C(=O)CCCC2=O)c([N+](=O)[O-])c1,–,inactive
CCN(CC)c1nc(C)cc(OP(=S)(OC)OC)n1,–,inactive
COP(=O)(OC)O/C(C)=C/C(=O)N(C)C,–,inactive
CN/C(=N\[N+](=O)[O-])NCc1cnc(Cl)s1,–,inactive
N#CN=C1SCCN1Cc1ccc(Cl)nc1,–,inactive
O=C1C2CC=CCC2C(=O)N1SC(Cl)(Cl)Cl (configuration not stated),–,inactive
CCOC(=O)C(C)OC(=O)c1cc(Oc2ccc(C(F)(F)F)cc2Cl)ccc1[N+](=O)[O-] (configuration not stated),–,inactive
CC(C)(C)C(=O)C(Oc1ccc(Cl)cc1)n1cncn1 (configuration not stated),–,inactive
CCSC(=O)N1CCCCCC1,–,inactive
CCCN(CC)CC1COC2(CCC(C(C)(C)C)CC2)O1 (configuration not stated),0.0662 µM (active),–
CNC(=O)Oc1cccc2ccccc12,–,inactive
COC(=O)N(C(=O)N1CO[C@@]2(C(=O)OC)Cc3cc(Cl)ccc3C2=N1)c1ccc(OC(F)(F)F)cc1,–,inactive
CO/N=C(/C1=NOCCO1)c1ccccc1Oc1ncnc(Oc2ccccc2Cl)c1F,0.889 µM (active),–
CC(C)=CC1C(C(=O)OCc2coc(Cc3ccccc3)c2)C1(C)C (configuration not stated),–,inactive
CS(=O)(=O)c1cc(C(F)(F)F)ccc1C(=O)c1cnoc1C1CC1,–,inactive
COP(=S)(OC)Oc1ccc([N+](=O)[O-])c(C)c1,–,inactive
Cc1c(COC(=O)[C@@H]2[C@H](/C=C(\Cl)C(F)(F)F)C2(C)C)cccc1-c1ccccc1,2.29 µM (active) and 2.33 µM (active),–
